Screens as filed in PubChem BioAssay.
ALDH1A1 block – qHTS Assay for Inhibitors of Aldehyde Dehydrogenase 1 (ALDH1A1); Aldehyde dehydrogenase 1A1 (Homo sapiens), P00352; Purified ALDH1A1, NADH fluorescence, propionaldehyde substrate; Potency, µM (series often up to 75.3 µM), hits mostly inhibitors; hit rate 7.3% among 220,000; AID 1030, 2008; active = well fitted inhibition curve with a large enough effect, not every such curve was filed as active; inconclusive = small, poorly fitted or top-dose-only effect, or another doubt; inactive = no such curve, though single readings can be large or run the other way
PNC inhibitor – High Content Assay for Compounds that inhibit the Assembly of the Perinucleolar Compartment | PC3M PTB-GFP, PNC prevalence imaging, 16 h; active compounds read low | activity change (PNC), negative = inhibition, % at 10 µM | hit rate 3.1% among 140,000 | AID 2417, 2010;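 active = readout at or below -70, meaning at least 70% loss of cells showing the perinucleolar compartment, a nuclear body marking cancer cells; inconclusive = readout between -30 and a set limit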
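Read-out is percentage of cells bearing a perinucleolar compartment, from automated 20x imaging of fixed, Hoechst-stained PC3M PTB-GFP cells. Cells were seeded 4 h, then exposed 16 h to compound (23 nl of library stock) in duplicate plates.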
GLA inh pH 4.5 – qHTS Assay for Inhibitors of Human alpha-Galactosidase at pH 4.5; Alpha-galactosidase A (Homo sapiens), P06280; purified enzyme, 4-MU-alpha-Gal fluorescence, pH 4.5; activity change, negative = inhibition, % at 105 µM; 230,000 tested, under 10 active; AID 1467, 2008
HPGD inh – qHTS Assay for Inhibitors of HPGD (15-Hydroxyprostaglandin Dehydrogenase); AID 894, 2007; 15-hydroxyprostaglandin dehydrogenase [NAD(+)] (Homo sapiens), P15428; purified HPGD, NADH fluorescence kinetic, PGE2 substrate; Potency, µM, hits mostly inhibitors; hit rate 4.3% among 150,000; active = well fitted inhibition curve with a large enough effect, not every such curve was filed as active; inconclusive = small, poorly fitted or top-dose-only effect, or another doubt; inactive = no such curve, though single readings can be large or run the other way
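NADH formation kinetics: reaction with 30 uM PGE2 and 1 mM NAD+ (final), 20 nM enzyme, Tris-HCl pH 8 with Tween 20, after 15 min compound preincubation at room temperature. Fluorescence change, last versus first of five reads.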
ALOX12 inhib – qHTS Assay for Inhibitors of 12-hLO (12-human lipoxygenase). Polyunsaturated fatty acid lipoxygenase ALOX12 (Homo sapiens), P18054. purified 12-hLO, xylenol orange hydroperoxide absorbance. Potency, µM (titrated, usually from 57.1 µM), usual class: inhibitors. hit rate 0.12% among 150,000; also: nearly all actives have a fitted effect of over 55% in size
Target sequence (P18054 whole entry, looked up): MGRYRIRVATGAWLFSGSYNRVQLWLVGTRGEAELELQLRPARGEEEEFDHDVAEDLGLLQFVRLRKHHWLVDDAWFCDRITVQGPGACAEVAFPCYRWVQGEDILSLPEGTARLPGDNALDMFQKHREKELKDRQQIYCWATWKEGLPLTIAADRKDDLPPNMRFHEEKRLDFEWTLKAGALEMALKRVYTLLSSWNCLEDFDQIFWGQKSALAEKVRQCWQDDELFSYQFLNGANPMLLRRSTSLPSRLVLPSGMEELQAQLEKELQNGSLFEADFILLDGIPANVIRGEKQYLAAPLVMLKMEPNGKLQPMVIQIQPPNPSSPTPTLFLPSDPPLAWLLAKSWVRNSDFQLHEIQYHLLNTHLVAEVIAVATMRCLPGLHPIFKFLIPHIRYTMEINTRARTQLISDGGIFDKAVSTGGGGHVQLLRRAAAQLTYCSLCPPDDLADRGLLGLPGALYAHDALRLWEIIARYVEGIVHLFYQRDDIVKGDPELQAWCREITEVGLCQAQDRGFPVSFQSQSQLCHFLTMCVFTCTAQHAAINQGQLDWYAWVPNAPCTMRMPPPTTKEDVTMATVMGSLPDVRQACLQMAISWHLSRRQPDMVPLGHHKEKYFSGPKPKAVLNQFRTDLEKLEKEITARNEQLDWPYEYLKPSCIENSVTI
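Purified human 12hLO (150 nM), preincubated 15 min with compound, then 40 uM arachidonic acid for 30 min, room temperature, Hepes pH 7.0 with 0.01% Triton X-100. Hydroperoxide detected by ferrous iron/xylenol orange; 573/405 nm absorbance ratio gives reaction progress.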
aGal spleen mod – qHTS Assay for Inhibitors and Activators of Human alpha-Galactosidase From Spleen Homogenate; human spleen homogenate, 4MU-alpha-Gal fluorescence, 40 min; Potency, µM (highest dose often 80 µM), actives largely listed as inhibitors; hit rate 0.008% among 240,000; Alpha-galactosidase A (Homo sapiens), P06280
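Fluorogenic readout (Ex 365/Em 440 nm) of 4-methylumbelliferone released from 1 mM 4-MU-alpha-galactoside by spleen homogenate, 40 min at 37C, pH 5.0. Data normalized to no-enzyme and enzyme controls; Hill-equation AC50 from compound titrations.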
Numbers stand for hits; – = inactive; ? = inconclusive; · = no result shown; ! = not confirmed by another sample; [ ] = dose if it differs, or a comment. Only some compounds are listed: those with a hit (about 10% of all), similar ones and a draw of the others. Unless noted, calls follow the shape of the dose curve; as a rule, active = well fitted curve in the direction sought with a large enough effect; inconclusive = small, poorly fitted or top-dose-only effect, or another doubt; inactive = no such curve, though single readings can be large; an effect the other way counts as inactive or inconclusive.

SMILES | ALDH1A1 block | PNC inhibitor | GLA inh pH 4.5 | HPGD inh | ALOX12 inhib | aGal spleen mod
C=CC1=C2C=C(C3CC3)N(CCCOC(C)C)C=C2C(=O)C(C)(OC(=O)c2ccco2)C1=O (configuration not stated) | –[13.5 µM] | · | – | – | –[11.4 µM] | –[17.5 µM]
Cc1cc(C)nc(NC(=O)COc2ccc(Cl)cc2)c1 | –[13.5 µM] | · | · | – | –[11.4 µM] | ·
COc1ccc(NC(=O)N/C=C/c2ccco2)cc1 | 28µM | · | – | · | · | –
CC1(C)Cc2nc3sc4c(SCC(=O)NCc5ccco5)ncnc4c3cc2CO1 | 8.9µM | ? | – | 14µM | – | –
Cc1cc(C(=O)COC(=O)Cc2n[nH]c(=O)c3ccccc23)c(C)n1-c1cccc(C(F)(F)F)c1 | 7.9µM | – | – | – | – | –
Cc1ccc(S(=O)(=O)N2CCN(CC(=O)N/N=C\c3ccncc3)CC2)cc1 | · | · | – | · | · | –
Cn1c(=O)c2c(nc(N3CCCCCC3)n2CCSc2nc3ccccc3o2)n(C)c1=O | 4.5µM | ? | – | – | – | –
CCCC(=O)Nc1nc(C)c(-c2csc(Nc3ccc(Cl)cc3)n2)s1 | ? | – | – | – | ? | –
CC(=O)c1cccc(NC(=S)NC(=O)C(C)C)c1 | – | – | – | – | – | –
Cc1ccc(-c2nnc3n2CCCCC3)cc1 | – | – | – | 5.01µM | – | –
Nc1cc(Cl)ccc1Oc1ccc(Cl)cc1 | 1.58µM | – | – | 22.4µM | – | –
O=C(Nc1ccc(CN2CCOCC2)cc1)c1ccc(N2CCCC2)c([N+](=O)[O-])c1 | 11µM | · | – | · | · | –
Ic1ccc(N2CCN(Cc3c[nH]c4ncccc34)CC2)cc1 | – | · | – | – | – | –
COC(=O)Cc1c(O)ccn(Cc2ccc3c(c2)OCO3)c1=O | – | · | – | · | · | –
COC(=O)c1cccnc1Oc1ccccc1 | · | · | – | · | · | –
Cc1ccc(CNC(=O)c2ccc(CNc3c(N4CCCC4)c(=O)c3=O)cc2)cc1 | ? | – | – | 14µM | – | –
Cc1ccc(C(=O)c2c(C)oc3c2C(=O)C(=O)c2ccccc2-3)cc1 | 20µM | ? | – | 20µM | ? | –
Cc1c(C(=O)Nc2ccc(-c3nnc4n3CCCCC4)cc2)oc2ccc(Br)cc12 | ? | – | – | ? | – | –
COc1ccc(-c2nnn(CC(=O)N3CCOCC3)n2)cc1 | – | – | – | – | – | –
COc1ccc2ncc(S(=O)(=O)c3ccccc3)c(N3CCC4(CC3)OCCO4)c2c1 | 7.9µM | – | – | – | – | –
O=C(O)c1cc([N+](=O)[O-])c(NCCC2=CCCCC2)c([N+](=O)[O-])c1 | 10µM | · | – | · | · | –
CC(=O)Nc1ccccc1O | – | – | – | – | – | –
Cc1c(Cl)cccc1NC(=S)NCc1cccs1 | ? | ? | – | ? | ? | –
COc1ccc(Oc2coc3cc(OC(=O)/C=C/c4ccc(F)cc4)ccc3c2=O)cc1 | – | – | – | · | – | –
Cc1ccc(Cn2c(N3CCCCCC3)nc3c2c(=O)[nH]c(=O)n3C)cc1 | 1.6µM | – | – | – | – | –
O=C(CN1CCN(c2ccc(O)cc2)CC1)Nc1cc(S(=O)(=O)N2CCCCC2)ccc1Cl | 24µM | · | – | · | · | –
COc1ccccc1CN1CCCC2(CCN(C(=O)c3cccn3C)CC2)C1 | – | · | · | – | – | –
